Compound activity from PubChem BioAssay.
Pf Dd2 growth = Plasmodium falciparum Dd2 growth inhibition | hit rate 4.3% among 120,000 | P. falciparum Dd2 growth, SYBR Green, 72 h | Potency, µM (series often up to 28.9 µM), for the others: at the top dose activity, negative = inhibition, actives largely listed as inhibitors; active = well fitted inhibition curve with a large enough effect;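 also: plate controls were DMSO vehicle for no effect and reference drug for full effect; nearly all actives have a fitted effect of over 65% in size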
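Readout: SYBR Green fluorescence, 485 nm excitation, 535 nm emission, after ~16 h lysis at 37C. Before that, Dd2-infected red cells (2.5% hematocrit) grew 72 h with compound, 29 uM top final concentration.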
Active calls of the source: *; i = inactive; [ ] = remark or other dose. Only a selection was taken, and hits are over-represented in it overall. Potency is read from the fitted curve at half-maximal effect.

SMILES	Pf Dd2 growth
O=C1Nc2ccccc2CN(Cc2ccc(Cl)cc2)C12CCNCC2	7.08µM*
COc1cccc(CN2CCCN(Cc3ccncc3)C(c3ccccc3)CC(=O)NCC2)c1 (stereo unspecified)	1.41µM*
O=C(Cc1c[nH]c2ncc(-c3cn[nH]c3)cc12)NCc1cccnc1	11.2µM*
CC1Oc2ccc(NC(=O)Cc3ccccc3)cc2CN(Cc2ccc(F)cc2)C1=O (stereo unspecified)	-10.4%
CC(=O)N1CCC2(CC1)CN([S+](C)(=O)[O-])Cc1ccccc1O2	i
Cc1ccccc1C(=O)N1CCc2nc(C3CC3)nc(-c3ccc(O)cc3)c2CC1	8.91µM*
CCCC(=O)N1CCc2cc(S(=O)(=O)NC(C)c3ccccc3)ccc2C1 (stereo unspecified)	-14.4%
O=c1[nH]c(N2CCc3ccccc3C2)nc2c1CCN(Cc1ccccc1)CC2	7.0%[5.79 µM]
CC(C)N1C[C@H](C(=O)N2CCC(Cc3ccccc3)CC2)[C@H](C(=O)O)C1	-11.6%
Cc1ncc2c(c1CNC(=O)COc1ccc(F)cc1)CCNC2	6.1%
CCO[C@H]1CN(C(=O)c2ccccc2OC(F)(F)C(F)F)C[C@@H]1O	-13.3%
COC(=O)C1=C(C)N=C2SC=C(CC(=O)Nc3cc(C)cc(C)c3)N2C1c1ccccc1OC (stereo unspecified)	7.08µM*
O=C1NCCCCCCN(S(=O)(=O)c2cccnc2)[C@H]2C[C@H](c3nc(-c4cccnc4)no3)C[C@@H]12	2.82µM*
CN1CCC(N[C@@H]2CO[C@H](CNC(=O)c3cccs3)[C@H]2O)CC1	4.1%[44.1 µM]
Cc1cccc(-n2cc(CN3CC[C@H](CO)[C@@H](O)C3)cn2)c1	-23.3%
COCCC(=O)N[C@H]1CC[C@]2(C)CCC([C@H](C)C(=O)NCc3ccc(F)cc3)[C@H](O)[C@H]2[C@@H]1C (stereo partly specified)	i
COCCN1C(=O)c2ccccc2C(C(=O)NCCCOC(C)C)C12CCCCC2 (stereo unspecified)	-6.8%
O=C(CCn1ccn2nc3c(c2c1=O)CCCC3)N1CCN(c2ccc(Cl)cc2)CC1	-9.0%
CCc1cccc2c(C(CC(=O)NCC(C)C)c3cccc([N+](=O)[O-])c3)c[nH]c12 (stereo unspecified)	i
CN(C)c1ccc(C(=O)N2Cc3[nH]cnc3CC2C(=O)O)cn1 (stereo unspecified)	-20.3%
C[S+](=O)([O-])N1CCC2(C1)N=C(c1ccncc1)C(=O)N2 (stereo unspecified)	5.4%[44.1 µM]
CCCc1noc(-c2cn(C3CCN(C(=O)c4ccc(C#N)cc4)CC3)nn2)n1	12.6µM*
CCOc1cccc(CNC(=O)[C@H]2CCC[C@H]2NC(=O)c2ccc(OC)nc2)c1	-24.6%
COc1ccc(-c2nc(C)nc3c2CCN(Cc2cncs2)CC3)cc1	i
CCCc1cc(CN(C)C(=O)c2cn(CC(=O)N(CC)CC)nn2)[nH]n1	2.6%
SMILES	Pf Dd2 growth
CC(C)C1c2nccn2CCCN1C(=O)Cn1c(=O)oc2ccccc21 (stereo unspecified)	-19.2%
COc1ccccc1C(=O)N1CCCC(CN2CCC(C)CC2)CC1 (stereo unspecified)	i
CC(C)(C)C(=O)Nc1nc2c(s1)C[C@@H]1[C@](C)(CO)[C@H](O)CC[C@@]1(C)[C@@H]2CC(=O)NCCN1CCOCC1	12.3%
COCC1CN(C)CC12CCN(Cc1ccc(OC)cc1)CC2 (stereo unspecified)	i
O=C(NC1CC1)c1ccnc2[nH]ccc12	19.5%[44.1 µM]
CN1C(=O)CC[C@]2(C(=O)NCc3ccc(F)c(Cl)c3)CCCC[C@@H]12	13.5%
O[C@@H]1CN(CC2CC2)CC[C@H]1N1CCN(c2ccccc2F)CC1	-10.2%
O=C(c1ccc2cc[nH]c2c1)N1C[C@@H](CO)[C@H](c2nc(C3CC3)no2)C1	-11.5%
CC(C)c1cnc(C2CCCN(C(=O)OC(C)(C)C)C2)[nH]1 (stereo unspecified)	11.2µM*
CNC(=O)[C@@H]1CN(C(=O)Cc2ccc(OC)c(OC)c2)C[C@H]1COC	-11.0%
O=C(NC1CCCCC1)c1ccc2c(c1)N(Cc1ccc(F)cc1)C(=O)c1ccccc1S2(=O)=O	-8.8%
COc1ccc(OC)c(NC(=O)c2c(NCc3ccc(OC)c(OC)c3)sc3c2CCC(C)C3)c1 (stereo unspecified)	5.62µM*
O=C(NC1CCCN(c2cc(N3CCCC3)ncn2)C1)c1ccsc1 (stereo unspecified)	-13.7%[5.79 µM]
CC[C@@H]1[C@H](NC(=O)CCc2c(C)[nH]c3ccccc3c2=O)[C@@H]2CCO[C@H]12	-8.3%
CC(NC(=O)C1CCCN(c2cnc3nccnc3c2)C1)c1ccccn1 (stereo unspecified)	i
COc1ccc(OC)c([S+](=O)([O-])c2nnn3c2nc(NC2CC2)c2ccccc23)c1	7.9%
CC(C)(Cc1ccc(F)cc1)NC(=O)C1CCC(=O)N(Cc2ccccn2)C1 (stereo unspecified)	-20.9%
Clc1ccc(CCNC(c2nnc(-c3ccccc3)o2)c2ccccc2Cl)cc1 (stereo unspecified)	11.2µM*
CCNC(=O)N1CCC(N2C(=O)C3(CCCC3)C2c2ccccc2)CC1 (stereo unspecified)	11.2µM*
COCCN1C(=O)c2[nH]nc(-c3c(C)cc(C)cc3O)c2C1c1cccc(O)c1 (stereo unspecified)	-7.7%
COc1cccc(CN(Cc2cccnc2)C(=O)C2CNCCO2)c1OC (stereo unspecified)	-16.7%
COCCN1C(=O)CS(=O)(=O)C12CCN(C(=O)c1cc(Cl)ccc1OC)CC2	-11.2%
COCCN1C(=O)c2ccccc2C(C(=O)Nc2ccc3c(c2)OCCO3)C12CCCC2 (stereo unspecified)	-23.0%
Cc1ccc(C2NC(=O)N(CC(=O)Nc3ccc(F)c(F)c3)C3=C2C(=O)OC3)cc1 (stereo unspecified)	i
CN(C(=O)Cc1ccc(F)cc1)C1CCCc2ccccc21 (stereo unspecified)	15.8µM*
SMILES	Pf Dd2 growth
COc1ccc(-n2nc(C3CCCN(C(=O)c4ccccc4)C3)[nH]c2=O)cc1 (stereo unspecified)	11.2µM*
CCn1cnnc1CCNC(=O)CC1C(=O)NCCN1Cc1ccccc1 (stereo unspecified)	30.1%
O=C1CC2(CCN([S+](=O)([O-])c3cccc(C(F)(F)F)c3)CC2)Oc2cc(Cl)ccc21	i
O=C(NCc1ccccc1)c1cnc2n1CCN(Cc1ccccc1F)CC2	22.9%[44.1 µM]
COc1ccc(CCNC(=O)C2CCN(S(=O)(=O)c3c(C)noc3/C=C/c3ccc(C)cc3)CC2)cc1OC	-5.2%
Cc1ccccc1C(=O)Nc1ccc([C@H]2OCC(=O)N(CC(C)C)[C@@H]2CO)cc1	i
O=C(NC1CCCCC1)N1CCC(c2noc(-c3cccnc3)n2)C1 (stereo unspecified)	-8.9%[5.79 µM]
CC(C)C(=O)NC1CCN(C(=O)N2CC3CC(C2)[C@H]2CCCC(=O)N2C3)CC1 (stereo partly specified)	14.3%
CN1CC(=O)N(C2CCCNCC2)Cc2c1ncnc2N1CCC(O)CC1 (stereo unspecified)	13.5%
O=C(c1ccoc1)N1CCC(N2C(=O)C3(CCCCC3)C2c2ccncc2)CC1 (stereo unspecified)	-16.5%
COCCCN1CC2(CCN(C(=O)CCn3cc(C)cn3)CC2)CC1=O	-12.4%
COc1cc(C)ccc1S(=O)(=O)NCC1CNCCOC1 (stereo unspecified)	-1.7%
O=C(c1ccc(Cl)nc1)N1CCc2nc(-c3ccc(Cl)cc3)nc(-c3ccccc3)c2C1	-24.4%
COc1ccc(C)cc1NS(=O)(=O)c1cc2c3c(c1)CC(=O)N3CCC2	18.7%
CN(C)CC1(O)CCC2(CCN(C(=O)CCCc3ccccc3)CC2)CC1	i
O=C1CC(c2ccccc2)N(C(=O)C2CC2)CCCN(C(=O)C2CCCCC2)CCN1 (stereo unspecified)	-0.1%
COc1cccc(CNC(=O)[C@@H]2C[C@@H](O)CN2C2CCN(C(=O)c3cccs3)CC2)c1	8.91µM*
O=C(NCCc1ccc(Cl)cc1)c1ccc(Nc2nc3ccccc3n3nnnc23)cc1	-26.6%
Cc1noc(C)c1CC(=O)N1CCC2(CC1)CN([S+](C)(=O)[O-])Cc1ccccc1O2	-5.8%
Cc1c(-c2ccccc2)c(=O)oc2c(CN3CCOCC3)c(O)ccc12	8.91µM*
